Experimental data: PubChem BioAssay
Calls of active or inactive are those of the source.

Columns and labels:
[1] = small molecules captured by biotinylated probe aFSTL3 – biochemical, small-molecule microarray, fluorescence 635/667, stem cell growth factor project, primary screen (AID 1064); conditions: higher = more signal;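 note: measures binding of the biotinylated anti-FSTL3 antibody to printed compounds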
[2] = binders from COS7 lysate, DM2A8 probe, primary screen, torsin A project, cell lysate, small-molecule microarray, fluorescence 635/667 (AID 1065); conditions: higher = more signal, COS7 lysate expressing mutant human TOR1A
[3] = small molecules captured by biotinylated probe aFGF2 – biochemical, small-molecule microarray, fluorescence 635/667, stem cell growth factor project, primary screen (AID 1067); conditions: higher = more signal;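 note: measures binding of biotinylated aFGF2 protein to printed compounds on slides; z-score merges feature fluorescence and signal-to-noise across triplicate slides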
[4] = small molecules captured by biotinylated probe aFGF10 – biochemical, small-molecule microarray, fluorescence 635/667, stem cell growth factor project, primary screen (AID 1071); conditions: higher = more signal;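 note: score merges 667 nm spot intensity and signal to noise from triplicate slides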
[5] = target: Neurogenic locus notch homolog protein 2 (Homo sapiens) (UniProt Q04721); experiment: small molecules binding Notch2 protein – biochemical, small-molecule microarray, 635 nm fluorescence, stem cell growth factors, primary screen (AID 1073); conditions: higher = more signal
[6] = target: Pro-neuregulin-1, membrane-bound isoform (Homo sapiens) (UniProt Q02297); experiment: small molecules binding neuregulin-1 protein – biochemical, small-molecule microarray, fluorescence 635/667, psychiatric disease protein project, primary screen (AID 1075); conditions: NRG1 binding, 635 nm fluorescence, higher = more signal;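 note: score combines 667 nm spot fluorescence with signal to noise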
[7] = system: Neuregulin-1 EGF-like domain; experiment: small molecules binding NRG1 EGF domain – biochemical, small-molecule microarray, 635 nm fluorescence, primary screen (AID 1081); conditions: higher = more signal;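 note: binding of the protein to compounds printed on small-molecule microarray slides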
[8] = FRG1 expression reporter modulators in myotubes – cell-based, C2C12 myotubes, firefly/Renilla luciferase, luminescence, FRG1 inhibition for FSHD, primary screen (AID 1084); conditions: FRG1 promoter luciferase, higher = more signal, called active from +8 up or from −8 down
[9] = small molecules captured by biotinylated probe aFST – biochemical, small-molecule microarray, fluorescence 635/667, stem cell growth factor project, primary screen (AID 1086); conditions: higher = more signal;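 note: score merges 667 nm fluorescence with signal-to-noise of each printed compound spot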
[10] = binders of probe aHhip on microarray, primary screen, stem cell growth factor project, biochemical, small-molecule microarray, fluorescence 635/667 (AID 1087); conditions: higher = more signal;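 note: score merges spot fluorescence at 667nm with spot signal to noise ratio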
[11] = system: PRMT1 (protein arginine N-methyltransferase 1); experiment: small molecules binding arginine methyltransferase PRMT1 – biochemical, small-molecule microarray, 635 nm fluorescence, primary screen (AID 1088); conditions: higher = more signal;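 note: binding of Prmt1 protein to compounds spotted on small-molecule microarray slides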
[12] = growth effects on S. cerevisiae YJM789 – YJM789 clinical isolate, OD600, 24 h, basal, primary screen (AID 1089); conditions: higher = more signal, called active from +8 up or from −8 down;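 note: growth of clinical yeast isolate S. cerevisiae YJM 789 seeded 1000 cells per well; test concentration not given here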
[13] = S. pombe growth modifiers, basal conditions – strain 972, OD600, 24 h, no modulator, primary screen (AID 1090);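 note: basal condition with compound alone and no growth modifier present; test concentration not given here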; conditions: S. pombe 972 growth, higher = more signal, called active from +8 up or from −8 down
[14] = budding yeast growth modifiers under rapamycin – strain BY4716, OD600, 96 h, primary screen (AID 1091); note: test concentration not given here; conditions: S. cerevisiae BY4716 + rapamycin, higher = more signal, called active from +8 up or from −8 down
[15] = target: Torsin-1A-interacting protein 2 (Homo sapiens) (UniProt Q8NFQ8); experiment: small molecules binding lysate-expressed LULL1 – cell lysate, human LULL1 lysate, 635/667 nm fluorescence, primary screen (AID 1092); conditions: small-molecule microarray, hLULL1 lysate binding, 635 nm fluorescence; higher = more signal;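 note: probe is lysate of COS7 cells overexpressing human LULL1; score merges per-feature 667 nm fluorescence with signal-to-noise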
[16] = optical density change of DRC41 E. coli – strain DRC41, OD650, 24 h, E. coli filamentation project, primary screen (AID 1093);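 note: MC1000 strain lacking acrAB efflux and sulA so SOS filamentation is blocked; test concentration not given here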; conditions: E. coli DRC41 growth, higher = more signal, called active from +8 up or from −8 down
[17] = probe aLefty2 binding to arrayed compounds – biochemical, biotinylated probe, 635/667 nm fluorescence, primary screen (AID 1094); conditions: small-molecule microarray, higher = more signal;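 note: score merges spot fluorescence near 667 nm with spot signal-to-noise ratio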
[18] = system: Noggin (protein binding on small-molecule microarray); experiment: small molecules binding Noggin protein – biochemical, 635/667 nm fluorescence, primary screen (AID 1095); conditions: 635 nm fluorescence, higher = more signal;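 note: score merges 667 nm feature fluorescence with signal to noise over triplicate slides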
[19] = target: Neurogenic locus notch homolog protein 3 (Homo sapiens) (UniProt Q9UM47); experiment: small molecules binding NOTCH3 protein – biochemical, 635/667 nm fluorescence, primary screen (AID 1096); conditions: small-molecule microarray, 635 nm fluorescence, higher = more signal
[20] = probe aEGFR binding to arrayed compounds – biochemical, biotinylated probe, 635/667 nm fluorescence, primary screen (AID 1097); conditions: small-molecule microarray, higher = more signal;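 note: probe is a biotinylated anti-EGFR antibody binding compounds printed on slides; score combines fluorescence near 667 nm and signal to noise of each spot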

Chain of Pro-neuregulin-1, membrane-bound isoform (Homo sapiens) (Q02297 whole entry, looked up, the tested form may be a part, canonical isoform): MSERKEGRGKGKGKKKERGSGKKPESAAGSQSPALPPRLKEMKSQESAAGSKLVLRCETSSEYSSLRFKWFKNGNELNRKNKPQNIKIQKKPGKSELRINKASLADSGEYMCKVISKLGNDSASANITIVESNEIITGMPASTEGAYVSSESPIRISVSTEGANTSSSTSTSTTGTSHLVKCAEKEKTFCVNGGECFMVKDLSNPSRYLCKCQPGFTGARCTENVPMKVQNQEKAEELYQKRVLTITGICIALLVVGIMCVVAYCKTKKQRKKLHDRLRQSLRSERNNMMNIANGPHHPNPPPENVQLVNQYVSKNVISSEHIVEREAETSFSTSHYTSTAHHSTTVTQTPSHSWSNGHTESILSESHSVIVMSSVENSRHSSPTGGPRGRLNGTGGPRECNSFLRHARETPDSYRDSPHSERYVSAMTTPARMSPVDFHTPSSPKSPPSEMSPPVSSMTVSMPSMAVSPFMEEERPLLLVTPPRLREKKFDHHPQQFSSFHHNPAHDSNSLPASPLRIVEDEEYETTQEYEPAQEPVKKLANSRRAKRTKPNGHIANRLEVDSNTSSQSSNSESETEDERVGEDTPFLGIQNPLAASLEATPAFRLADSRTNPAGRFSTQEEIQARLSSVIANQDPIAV
Chain of Neurogenic locus notch homolog protein 3 (Homo sapiens) (Q9UM47 whole entry, looked up): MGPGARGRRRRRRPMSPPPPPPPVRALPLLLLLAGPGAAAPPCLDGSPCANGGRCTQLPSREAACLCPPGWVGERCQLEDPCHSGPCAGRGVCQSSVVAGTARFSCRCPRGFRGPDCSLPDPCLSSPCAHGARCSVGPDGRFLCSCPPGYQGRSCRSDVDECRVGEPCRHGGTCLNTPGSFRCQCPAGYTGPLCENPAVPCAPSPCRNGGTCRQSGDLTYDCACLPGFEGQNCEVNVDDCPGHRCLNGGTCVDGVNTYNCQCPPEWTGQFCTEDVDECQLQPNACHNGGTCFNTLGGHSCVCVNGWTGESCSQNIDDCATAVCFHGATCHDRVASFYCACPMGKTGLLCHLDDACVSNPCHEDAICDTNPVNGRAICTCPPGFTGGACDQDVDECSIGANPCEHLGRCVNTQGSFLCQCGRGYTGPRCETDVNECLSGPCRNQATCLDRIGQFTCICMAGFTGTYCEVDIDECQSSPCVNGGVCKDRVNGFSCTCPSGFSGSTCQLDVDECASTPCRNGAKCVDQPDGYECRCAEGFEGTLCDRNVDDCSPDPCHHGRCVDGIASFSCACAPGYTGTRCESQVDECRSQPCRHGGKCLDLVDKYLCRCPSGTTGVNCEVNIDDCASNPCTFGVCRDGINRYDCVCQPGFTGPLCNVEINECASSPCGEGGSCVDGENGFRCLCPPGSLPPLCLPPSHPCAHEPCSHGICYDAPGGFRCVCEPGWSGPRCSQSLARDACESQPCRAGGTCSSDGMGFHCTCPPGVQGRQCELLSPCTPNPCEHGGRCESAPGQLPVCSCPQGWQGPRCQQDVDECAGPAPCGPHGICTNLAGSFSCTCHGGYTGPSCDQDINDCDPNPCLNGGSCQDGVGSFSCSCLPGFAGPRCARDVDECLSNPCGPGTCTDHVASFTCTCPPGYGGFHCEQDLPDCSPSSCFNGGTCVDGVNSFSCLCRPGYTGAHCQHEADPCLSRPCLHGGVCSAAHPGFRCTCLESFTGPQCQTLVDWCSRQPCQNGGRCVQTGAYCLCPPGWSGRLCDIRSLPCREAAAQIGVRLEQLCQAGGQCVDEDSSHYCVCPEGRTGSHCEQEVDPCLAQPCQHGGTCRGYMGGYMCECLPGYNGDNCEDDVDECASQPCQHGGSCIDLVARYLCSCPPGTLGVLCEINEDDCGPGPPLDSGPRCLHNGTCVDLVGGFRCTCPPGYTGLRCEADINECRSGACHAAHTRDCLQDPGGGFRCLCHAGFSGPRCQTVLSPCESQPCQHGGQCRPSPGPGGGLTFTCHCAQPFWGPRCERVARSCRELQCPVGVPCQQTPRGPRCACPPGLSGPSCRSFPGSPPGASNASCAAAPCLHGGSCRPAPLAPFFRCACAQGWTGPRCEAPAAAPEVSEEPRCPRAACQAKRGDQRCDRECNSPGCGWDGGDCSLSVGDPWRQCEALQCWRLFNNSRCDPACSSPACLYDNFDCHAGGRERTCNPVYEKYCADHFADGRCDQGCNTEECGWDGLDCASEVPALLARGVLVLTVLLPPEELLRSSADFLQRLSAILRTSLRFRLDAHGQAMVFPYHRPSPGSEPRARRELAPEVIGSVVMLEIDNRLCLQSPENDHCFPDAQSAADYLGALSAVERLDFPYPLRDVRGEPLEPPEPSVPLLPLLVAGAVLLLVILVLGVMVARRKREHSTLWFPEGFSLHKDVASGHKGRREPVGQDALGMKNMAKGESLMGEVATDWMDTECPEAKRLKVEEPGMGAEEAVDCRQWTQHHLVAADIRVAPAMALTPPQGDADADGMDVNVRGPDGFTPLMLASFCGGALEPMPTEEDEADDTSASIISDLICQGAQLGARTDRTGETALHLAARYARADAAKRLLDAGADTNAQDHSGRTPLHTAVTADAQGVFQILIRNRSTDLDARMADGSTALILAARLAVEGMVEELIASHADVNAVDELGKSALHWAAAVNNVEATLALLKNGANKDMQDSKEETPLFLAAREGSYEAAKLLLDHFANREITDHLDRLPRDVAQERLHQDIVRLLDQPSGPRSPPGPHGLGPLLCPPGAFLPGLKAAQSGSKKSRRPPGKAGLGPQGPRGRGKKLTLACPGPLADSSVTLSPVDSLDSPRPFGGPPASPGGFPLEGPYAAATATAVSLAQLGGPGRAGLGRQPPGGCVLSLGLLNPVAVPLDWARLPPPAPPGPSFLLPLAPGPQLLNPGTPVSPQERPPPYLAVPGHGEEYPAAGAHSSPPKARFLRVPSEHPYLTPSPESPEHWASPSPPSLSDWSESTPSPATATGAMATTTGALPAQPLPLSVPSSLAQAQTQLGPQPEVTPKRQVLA
Chain of Torsin-1A-interacting protein 2 (Homo sapiens) (Q8NFQ8 whole entry, looked up): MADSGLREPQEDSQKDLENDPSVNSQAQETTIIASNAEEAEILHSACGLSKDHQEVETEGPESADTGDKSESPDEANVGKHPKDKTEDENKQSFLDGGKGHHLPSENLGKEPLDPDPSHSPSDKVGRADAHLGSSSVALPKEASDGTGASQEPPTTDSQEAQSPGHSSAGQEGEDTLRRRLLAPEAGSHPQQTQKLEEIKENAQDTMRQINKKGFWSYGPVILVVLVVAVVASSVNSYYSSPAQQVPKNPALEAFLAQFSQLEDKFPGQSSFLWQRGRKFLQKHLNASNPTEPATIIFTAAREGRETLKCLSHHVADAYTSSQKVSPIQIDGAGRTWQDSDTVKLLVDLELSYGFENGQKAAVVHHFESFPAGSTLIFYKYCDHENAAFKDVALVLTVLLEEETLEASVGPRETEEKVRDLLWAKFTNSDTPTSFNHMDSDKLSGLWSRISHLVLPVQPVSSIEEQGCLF

[N-]=[N+]=NCc1ccccc1[C@@H]1OC(c2ccc(OCCCO)cc2)=N[C@]1(CCS(=O)(=O)c1ccccc1)C(=O)N1CCOCC1
composite z-score [1]: 0.788 | composite z-score [2]: 1.17 | composite z-score [3]: 0.0332 | composite z-score [4]: 0.89 | composite z-score [5]: 1.64 | composite z-score [6]: 1.48 | composite z-score [7]: 1.29 | z-score [8]: 0.291 (inactive) | composite z-score [9]: 1.25 | composite z-score [10]: -0.0296 | composite z-score [11]: 1.54 | z-score [12]: -0.401 (inactive) | z-score [13]: 0.144 (inactive) | z-score [14]: 0.971 (inactive) | composite z-score [15]: 3.24 | z-score [16]: 1.7 (inactive) | composite z-score [17]: 0.456 | composite z-score [18]: 0.256 | composite z-score [19]: 1.07 | composite z-score [20]: 0.256

C=C(CCCC)/C(=C/C[C@@H](OC(C)=O)c1ccccc1OCCO)c1cc(C(=O)OC)ccc1OC
composite z-score [1]: 0.0248 | composite z-score [2]: -0.0044 | composite z-score [3]: -0.0996 | composite z-score [4]: 0.187 | composite z-score [5]: -0.659 | composite z-score [6]: -0.0693 | composite z-score [7]: -0.0487 | z-score [8]: 0.549 (inactive) | composite z-score [9]: -0.38 | composite z-score [10]: -0.271 | composite z-score [11]: 0.252 | z-score [12]: 1.03 (inactive) | z-score [13]: 0.404 (inactive) | z-score [14]: -0.358 (inactive) | composite z-score [15]: 0.615 | z-score [16]: 0.531 (inactive) | composite z-score [17]: -0.12 | composite z-score [18]: 0.0643 | composite z-score [19]: -0.218 | composite z-score [20]: -0.185

CN1C(=O)C2C=CC(C(O)c3ccc(F)cc3)N(N(c3ccccc3)c3ccccc3)C2C1=O (stereo not given)
composite z-score [1]: 0.5 | composite z-score [2]: -0.123 | composite z-score [3]: -0.0446 | composite z-score [4]: 0.122 | composite z-score [5]: 0.822 | composite z-score [6]: 1.28 | composite z-score [7]: 1.03 | z-score [8]: -0.368 (inactive) | composite z-score [9]: 0.56 | composite z-score [10]: -0.107 | composite z-score [11]: 0.672 | z-score [12]: 0.0729 (inactive) | z-score [13]: 0.91 (inactive) | z-score [14]: 0.0933 (inactive) | composite z-score [15]: 1.86 | z-score [16]: -1.2 (inactive) | composite z-score [17]: 0.0606 | composite z-score [18]: 0.3 | composite z-score [19]: 0.121 | composite z-score [20]: -0.0234
